Bioassay records: PubChem BioAssay, The Scripps Research Institute Molecular Screening Center
GPR151 ag = activators of human GPR151, primary screen, cell-based, PathHunter beta-arrestin, luminescence; G-protein coupled receptor 151 (Homo sapiens), Q8TDV0; PathHunter beta-arrestin GPR151 cells; activation, % at 11.2 µM; actives 1% (n = 650,000); AID 1508602, 2020; in the data active means activation above about 4.9%
FBW7 act = FBW7 E3 ligase activators, primary screen, biochemical, AlphaScreen, human; normalized activity (activation), % at 26.1 µM; actives 0.13% (n = 650,000); AlphaScreen FBW7–phospho-cyclin E peptide binding, activator screen; F-box/WD repeat-containing protein 7 (Homo sapiens), Q969H0; in the data active means normalized activity above about 1.9%;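 further: purified mutant Fbw7 with reduced substrate affinity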
Target sequence (Q969H0 whole entry, looked up): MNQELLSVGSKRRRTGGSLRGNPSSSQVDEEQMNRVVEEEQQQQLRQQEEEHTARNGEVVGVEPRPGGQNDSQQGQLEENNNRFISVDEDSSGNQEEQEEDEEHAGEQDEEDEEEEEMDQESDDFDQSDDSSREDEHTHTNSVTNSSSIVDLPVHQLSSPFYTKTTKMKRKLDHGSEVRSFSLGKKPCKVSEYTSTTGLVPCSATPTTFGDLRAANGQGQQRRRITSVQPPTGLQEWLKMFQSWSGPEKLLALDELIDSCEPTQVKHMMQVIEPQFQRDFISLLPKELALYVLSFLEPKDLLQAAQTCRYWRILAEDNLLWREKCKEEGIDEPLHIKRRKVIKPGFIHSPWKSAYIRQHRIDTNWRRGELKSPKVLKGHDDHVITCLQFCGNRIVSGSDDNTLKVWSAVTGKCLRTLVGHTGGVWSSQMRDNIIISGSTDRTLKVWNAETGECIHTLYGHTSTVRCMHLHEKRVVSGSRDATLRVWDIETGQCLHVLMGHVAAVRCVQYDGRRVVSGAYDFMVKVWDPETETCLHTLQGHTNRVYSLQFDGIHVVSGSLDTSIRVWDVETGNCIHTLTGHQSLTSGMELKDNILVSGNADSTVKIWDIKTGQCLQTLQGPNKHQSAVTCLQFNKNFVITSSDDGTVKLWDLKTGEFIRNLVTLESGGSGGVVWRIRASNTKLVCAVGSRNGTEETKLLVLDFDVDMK
TEAD-YAP inh = TEAD-YAP interaction inhibition, primary screen, TEAD-YAP interaction inhibitor project, luminescence, HEK-TIYL cells. TEAD-Gal4/YAP UAS-luciferase luminescence. inhibition, % at 9.12 µM. actives 1.4% (n = 640,000). AID 1259422, 2018; in the data active means inhibition above about 32%
MITF primary = MITF inhibitors, primary screen, biochemical, AlphaScreen, human; actives 0.91% (n = 650,000); AID 1259374, 2018; inhibition, % at 2.6 µM; Microphthalmia-associated transcription factor (Homo sapiens), O75030; AlphaScreen MITF homodimerization, bead proximity signal; in the data active means inhibition above about 50%
Hits are given with their value; . = inactive; ! = not active in a repeat. The list is not random: actives were taken first. Their share in the collection is about 3.5%.

SMILES	GPR151 ag	FBW7 act	TEAD-YAP inh	MITF primary
Fc1ccc(Nc2nc(OC(C(F)(F)F)C(F)(F)F)nc(N3CCCCC3)n2)cc1	.	.	.	.
CC(C)(C#N)NC(=O)Cn1nnc(-c2cccnc2)n1	.	.	.	.
O=C(NCc1cccs1)c1nc2c(nnn2Cc2ccc(F)cc2)c(=O)[nH]1	.	.	.	.
COCCCn1c(=O)[nH]c2ncc(-c3cnc(OC)nc3)nc21	.	2.2	.	.
COc1ccc(-n2nc(C(=O)NCC(=O)NCCc3ccc(OC)c(OC)c3)c3ccccc3c2=O)cc1Cl	.	.	38	.
CCOC(=O)C1(NC(=S)N2CCOCC2)Sc2cc(C)ccc2NC1=O (stereo not drawn)	.	.	52	.
COc1ccc(/C=N/Nc2ncnc3nc[nH]c23)c(OC)c1	.	.	37.6	.
O=C(CCl)N(C1CCCCC1)C1CCS(=O)(=O)C1 (stereo not drawn)	.	.	70.1	.
O=C(Nc1nnc(COc2ccc(C3CCCCC3)cc2)s1)C12CC3CC(CC(C3)C1)C2	.	1.9	.	.
Cc1ccc(/C=C/C(=O)C2C(=O)c3ccccc3C2=O)cc1	.	.	41	.
O=C(c1ccc(Br)cc1)c1cc([N+](=O)[O-])ccc1N1CCOCC1	.	.	54	.
CCN(C(=O)COC(=O)Cn1cnc2c1c(=O)n(C)c(=O)n2C)c1cccc2ccccc12	.	.	.	.
Cc1[nH]n2c(=O)cc(Cc3ccccc3)nc2c1C#N	.	.	.	.
Cc1ccc2nc3c(nc2c1)-c1ccccc1C3=O	.	.	.	.
O=C(c1ccc2cncc(-c3ccsc3)c2n1)N1CCC(O)CC1	.	.	61.3	.
COc1ccc(CC2=NOC(C(=O)NCc3ccco3)C2)cc1 (stereo not drawn)	.	.	.	.
COc1ccc(OC)c(CN2CCc3nnc(CNC(=O)c4ccccc4)n3CC2)c1	.	.	.	.
Cc1ccccc1-n1c(=S)sc2c(=O)n(-c3ccc(F)cc3)c(SCC(=O)C(C)(C)C)nc21	.	.	.	.
COc1cc(/C=C2/SC(=Nc3ccc(O)cc3)NC2=O)ccc1O	.	.	49	.
CC(Nc1c(-c2ccccc2)c(=O)c1=O)c1ccccc1 (stereo not drawn)	.	.	40	.
O=C(Nc1ccc(Br)cn1)c1cc(Br)ccc1Cl	.	.	43	.
Cc1cc(C)n2nc(C(=O)N/N=C/c3cc(Cl)ccc3O)nc2n1	.	.	.	56
CCS(=O)(=O)N1CCN(C2CCCC2)CC1	.	.	.	.
COc1ccc(-n2ncnc2-c2cccc(-n3ncc4cc(Nc5ccccc5F)ccc43)c2)cc1	.	.	38	.
Cc1ccc(C(=O)NC(Cc2c[nH]c3ccccc23)C(=O)O)cc1 (stereo not drawn)	.	.	.	.
SMILES	GPR151 ag	FBW7 act	TEAD-YAP inh	MITF primary
Cn1cc(-c2ccc3cnc(Nc4ccc(-n5cnc(-c6ccc(=O)[nH]c6)n5)cc4)nc3c2)cn1	.	.	40	.
CC(=O)N1CCSc2cc(S(=O)(=O)NCCCc3ccccc3)ccc21	.	.	35	.
CCN1CCN(CC(O)COC(c2ccccc2)c2ccccc2)CC1 (stereo not drawn)	.	.	.	.
c1ccc(-c2cc(NCc3ccncc3)nc(-c3ccccn3)n2)cc1	.	.	37	.
CS(=O)(=O)N(CC(N)=O)c1ccc(Cl)cc1Cl	.	.	.	.
COc1cccc(C(=O)Nc2ccc(Nc3cc(-n4cccn4)ncn3)cc2)c1	.	.	68	.
CCOC(=O)C1CCCN(C(=O)c2sc3nc(C)nc(N4CCN(c5ccccn5)CC4)c3c2C)C1 (stereo not drawn)	.	.	.	.
CCN(CC)CC(=O)Nc1c2c(nc3ccccc13)CCCC2	.	.	.	.
Cn1ncc2c(NCCC3=CCCCC3)c(C(=O)O)cnc21	.	.	.	.
C=C(C)CN1C(=O)NC(CC)(C2CCN(Cc3cn(C)nc3C)CC2)C1=O (stereo not drawn)	.	.	.	.
CCN(CC)c1nc(NCCOc2ccccc2)nc(Nc2nccc3ccccc23)n1	.	.	.	.
